HepG2 tox: counter-screen for TGF-b inhibitors: cytotoxicity in HepG2 cells; HepG2 CAGA-GFP viability, ATP luminescence, 18 h; Potency, µM (series often up to 46.1 µM), without a hit: at the highest dose activity change, negative = cytotoxicity, actives largely listed as cytotoxic; 410,000 compounds, 0.76% hits; AID 588856
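HepG2 CAGA-GFP cells (1000/well, DMEM with 1% FBS) received compound, then TGF-beta at 500 pg/mL final, and were incubated 18 hours at 37 degrees C. Viability was read by CellTiter-Glo luminescence. Media-only wells were set as complete cell-killing and DMSO as no toxicity.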
TGFb inhibitor: blocks TGF-b signaling; HepG2 CAGA-GFP TGF-b/SMAD3 reporter, GFP fluorescence, 18 h; TGF-beta stimulated, 500 pg/mL final; Potency, µM (top dose mostly 46.1 µM), inactives show at the top dose activity, negative = inhibition, most hits filed as inhibitors; 410,000 compounds, 1.2% hits; AID 588855; further: on the % scale 0 is the no-effect control and ±100 the full control effect; nearly all actives have a fitted effect of over 65% in size
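TGF-beta reporter screen: HEPG2 CAGA-GFP, 1% FBS, 500 pg/mL TGF-beta final, 18 h; per-cell GFP summed per well; curves fitted and categorized by class.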
TDP1 cell noCPT: qHTS for Inhibitors of human tyrosyl-DNA phosphodiesterase 1 (TDP1): qHTS in cells in absence of CPT | DT40 Tdp1-/- hTDP1 cells, no CPT, ATP luminescence, 48 h | Potency, µM (doses to about 46.2 µM), for the others: top-dose activity change, negative = growth inhibition, usual class: inhibitors | 420,000 compounds, 15% hits | AID 686978, 2013; further: on the % scale 0 is the no-effect control and ±100 the full control effect; nearly all actives have a fitted effect of over 55% in size
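No-CPT arm: Tdp1-/-;hTDP1 DT40 cells (400/well) plus compounds, incubated ≥48 hr at 37 °C. Readout CellTiter-Glo luminescence.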
ATXN2 expr inh: reduces ATXN2 reporter expression in HEK-293 cells; HEK-293 ATXN2-luciferase reporter, luminescence, 24 h; Potency, µM (titrated, usually from 57 µM), without a hit: top-dose activity change, negative = inhibition, usual class: inhibitors; 360,000 compounds, 0.72% hits; AID 1745845; further: on the % scale 0 is the no-effect control and ±100 the full control effect; nearly all actives have a fitted effect of over 55% in size
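ATXN2-luciferase reporter cells (luciferase flanked by upstream and downstream ATXN2 gene portions) were treated 24 h at 37 °C with compounds at up to 57 uM. SteadyGlo luminescence gave expression; GF-AFC fluorescence gave viability.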
ATXN viability: cell viability loss in ATXN counter-screen. Potency, µM (doses to about 56.7 µM), actives largely listed as cytotoxic. S2 cells (HEK-293 line with an ATXN2-luciferase reporter) viability, CellTiter-Fluor protease fluorescence, 24 h. 400,000 compounds, 0.49% hits. AID 651635; further: nearly all actives have a fitted effect of over 40% in size
DT40 TDP1 CPT: growth inhibition of DT40 Tdp1-/-;hTDP1 cells with camptothecin (screen for TDP1 inhibitors); Potency, µM (series often up to 46.2 µM), for inactives: at the top dose activity change, negative = growth inhibition, most hits filed as inhibitors; 420,000 compounds, 12% hits; chicken DT40 Tdp1-/-;hTDP1 cells + 20 nM CPT, ATP luminescence, 48 h; further: on the % scale 0 is the no-effect control and ±100 the full control effect; nearly all actives have a fitted effect of over 55% in size
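Chicken DT40 Tdp1-/- cells complemented with human TDP1, 400 cells/well, exposed to compounds plus 20 nM camptothecin for at least 48 h at 37 C; viability read as ATP content by CellTiter-Glo luminescence.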
Numbers without * were called inactive; i = inactive; ? = inconclusive; · = not tested or not shown. Sampled rows, rich in hits. Any-hit rate of the full collection: about 17%. The call rests on the fitted dose curve; in most records, active means well fitted curve in the direction sought with a large enough effect; inconclusive means small, poorly fitted or top-dose-only effect, or another doubt; inactive means no such curve, though single readings can be large; an effect the other way counts as inactive or inconclusive. Potency means the concentration at half of the fitted maximal effect.

SMILES	HepG2 tox	TGFb inhibitor	TDP1 cell noCPT	ATXN2 expr inh	ATXN viability	DT40 TDP1 CPT
COc1ccccc1N1CCN(C(=O)c2cc3n(n2)C(C(F)(F)F)CC(c2ccco2)N3)CC1 (centres undefined)	-3.9%	-3.9%	18.4µM*	1.4%	i	14.6µM*
COc1ccc(-n2c(=O)cnc3cnc(Nc4ccccc4)nc32)cc1	·	·	-20.0%	·	·	?
CCN1CCN(C(=O)c2ccccc2N(Cc2ccccc2)S(=O)(=O)c2ccc(OC)cc2)CC1	-26.0%	7.9%	?	-18.2%	?	?
COc1ccc(-c2nc3ccccc3n3c(-c4cccc(C)c4)c4c(=O)n(C)c(=O)n(C)c4c23)cc1	2.5%	-0.7%	-73.3%	3.1%	i	18.4µM*
CCOC(=O)Cc1csc(NC(=O)CC)n1	-18.7%	-2.8%	-2.8%	6.9%	i	7.5%
CC1(C)c2ccccc2-n2c1cc1oc(=O)cc(O)c1c2=O	-22.0%	-19.5%	20.6µM*	-5.1%	i	?
CC(=O)c1ccc(NC(=O)c2ccc(N3C(=O)c4cccnc4C3=O)cc2)cc1	-3.0%	0.7%	-0.5%	8.9%	i	-0.4%
O=C(OCc1ccccc1)N1CCC2CC1c1cc(N3CCNCC3)ccc12 (centres undefined)	-46.0%	-21.4%	16.4µM*	9.5%	?	?
Cc1ccc(S(=O)(=O)N2CCN(c3nc(-c4cccs4)nc4cccnc34)CC2)cc1	3.9%	6.8%	?	·	·	10µM*
CN(Cc1ccc2nsnc2c1)C(=O)C1CCC(=O)N(CCc2ccccc2)C1 (centres undefined)	-19.2%	3.4%	-10.9%	·	i	-12.5%
CCOC(=O)c1cc(-c2ccc(F)cc2)n(CCC(=O)NCc2ccccc2OC)c1C	-25.3%	-41.5%	?	·	·	?
O=C(COc1ccccc1C(=O)Nc1ccccc1)Nc1ccccc1Br	-4.5%	-25.4%	?	·	·	?
COc1ccccc1-c1cc(C(=O)NCc2ccccc2)c2c(-c3ccc(C)cc3)[nH]nc2n1	-50.8%	-37.8%	?	-23.3%	?	23.1µM*
NC(=O)c1c(NC(=O)C2COc3ccccc3O2)sc2c1CCN(Cc1ccccc1)C2 (centres undefined)	-32.8%	43.7%	-25.1%	-32.4%	·	-0.4%
COC(=O)c1c(NC(=O)c2ccco2)sc(C(=O)Nc2ccc(F)cc2)c1C	1.6%	18.6%	23.1µM*	-29.5%	?	?
CC(=O)Nc1cccc(NC(=O)CSc2nc3c(=O)n(C)c(=O)n(C)c3n2C)c1	2.6%	3.5%	-7.3%	0.2%	i	-11.8%
COc1cccc(NC(=O)C2CCN(c3cnccn3)CC2)c1	-13.1%	-28.8%	-2.1%	-11.2%	i	20.5%
O=C(N/N=C/c1ccc(O)c([N+](=O)[O-])c1)C(O)(c1ccccc1)c1ccccc1	-1.7%	6.2%	2.91µM*	-9.0%	?	?
COc1ccc(CNC(=O)c2cccc(N3CCCS3(=O)=O)c2)cc1OC	-10.5%	3.3%	7.31µM*	·	·	10.3µM*
CCc1ccc(S(=O)(=O)Nc2cccc(-c3ccc(N4CCC(C)CC4)nn3)c2)s1	-18.8%	-31.6%	?	1.6%	?	?
O=C(Nc1ccc(F)cc1)c1oc2ccccc2c1NC(=O)C1CCCC1	-0.6%	-2.5%	18.4µM*	-15.7%	i	?
CC1=CC(=O)Nc2ncccc2O1	-69.4%	?	?	·	?	?
